The list is not random: actives were taken first. Their share in the collection is about 19%.
HT1080 IDH1KD tx – toxicity to HT-1080 IDH1 knockdown cells (counter line); HT-1080 IDH1 knockdown viability, ATP luminescence, 48 h; 360,000 compounds, 2% hits; Potency, µM (series often up to 46.1 µM), actives largely listed as cytotoxic; AID 686971
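Assay cells: HT-1080 with IDH1 knockdown, 750 per well, RPMI/5% FBS. Exposure: 48 h at 37 °C following 2 h pre-incubation. Read: CellTiter-Glo luminescence; fitted concentration-response, curve class assigned.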
IL-1B inflam inh – inhibitors of inflammasome signaling (IL-1 beta secretion). THP-1 LPS/ATP IL-1B secretion, AlphaLISA, 16 h; hits give low values. activity change, % at 57.5 µM. 360,000 compounds, 4.7% hits. AID 743279; in the data active = activity change below about -50%; inconclusive = mostly about -30% to -49%
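Secreted IL-1B measured by AlphaLISA bead assay after 16 h compound exposure of THP-1 cells; compounds (final up to 57.5 uM) added 1 h before LPS (250 ng/mL) and ATP (1.25 mM) stimulation; lower signal means less secretion.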
HT1080-NT tox – kills 2HG-producing HT-1080-NT fibrosarcoma cells | HT-1080-NT fibrosarcoma viability, CellTiter-Glo ATP luminescence, 48 h | Potency, µM (titrated, usually from 46.1 µM), hits mostly cytotoxic | 360,000 compounds, 1.6% hits | AID 686970;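 note: NT is the 2HG producing partner of a matched IDH1 knockdown line; nearly all actives have a fitted effect of over 55% in size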
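Viability of the 2HG-overproducing fibrosarcoma line after 48 hours of compound exposure at 37 degrees C was determined by luminescence with CellTiter-Glo, and concentration-effect curves were then fitted and categorized.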
DT40 TDP1 CPT – growth inhibition of DT40 Tdp1-/-;hTDP1 cells with camptothecin (screen for TDP1 inhibitors); 420,000 compounds, 12% hits; chicken DT40 Tdp1-/-;hTDP1 cells + 20 nM CPT, ATP luminescence, 48 h; Potency, µM (top dose mostly 46.2 µM), usual class: inhibitors; note: nearly all actives have a fitted effect of over 55% in size
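Chicken DT40 Tdp1-/- cells stably complemented with human TDP1 were seeded at 400 cells/well in medium containing 20 nM camptothecin, exposed to pin-transferred compounds, and grown at 37 °C for at least 48 hr. Viability was read as ATP luminescence.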
TDP1 cell noCPT – qHTS for Inhibitors of human tyrosyl-DNA phosphodiesterase 1 (TDP1): qHTS in cells in absence of CPT; DT40 Tdp1-/- hTDP1 cells, no CPT, ATP luminescence, 48 h; Potency, µM (highest dose often 46.2 µM), actives largely listed as inhibitors; 420,000 compounds, 15% hits; AID 686978, 2013; note: nearly all actives have a fitted effect of over 55% in size
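Compound effects on proliferation are scored in DT40 Tdp1-/-;hTDP1 cells in the absence of CPT. ATP levels (CellTiter-Glo luminescence) are recorded after a ≥48 hr, 37 °C incubation.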
uPA surface inh – cell surface uPA generation inhibition; cell surface uPA generation assay, qHTS; 330,000 compounds, 0.31% hits; Potency, µM (series often up to 38.3 µM), most hits filed as inhibitors; active = well fitted inhibition curve with a large enough effect; inconclusive = small, poorly fitted or top-dose-only effect; inactive = no such curve, though single readings can be large or run the other way; tested in mouse RAW 264.7 cells; note: nearly all actives have a fitted effect of over 55% in size
A number is an active result; i = inactive; ? = inconclusive; nt = no result given. Unless noted, calls come from the whole dose curve; as a rule, active = well fitted curve in the direction sought with a large enough effect; inconclusive = small, poorly fitted or top-dose-only effect, or another doubt; inactive = no such curve, though single readings can be large; an effect the other way counts as inactive or inconclusive.

SMILES | HT1080 IDH1KD tx | IL-1B inflam inh | HT1080-NT tox | DT40 TDP1 CPT | TDP1 cell noCPT | uPA surface inh
O=S(=O)(c1ccc2ccccc2c1)N1CCN(C(=S)Nc2ccccc2F)CC1 | i | i | i | i | i | i
COCCN(CCOc1cc(C)cc(C)c1)Cc1ccc(Cl)cc1 | i | i | i | ? | i | i
c1ccc(Oc2cc(-c3ccccc3)ncn2)cc1 | i | i | i | i | i | i
COc1ccccc1CNS(=O)(=O)c1c(C)nc2sc(C)cn2c1=O | nt | nt | nt | i | i | nt
CCOC(=O)c1c(NCC2CCCO2)c2ccccc2[nH]c1=O (stereo not drawn) | i | i | i | i | i | i
FC(F)(F)c1ccc(C2[C@H]3CN(Cc4cccnc4)[C@H](c4ccccc4)C34CC2(c2cccnc2)C4)cc1 (stereo partly drawn) | ? | i | ? | 23µM | 21µM | ?
CCOC(=O)C1CCCN(S(=O)(=O)c2ccc(S(=O)(=O)N3CCCC3)cc2)C1 (stereo not drawn) | i | i | i | 4.6µM | 3.7µM | i
CC(=O)N1CCc2c(sc3nc(SCC(C)C)n(-c4ccc(C)c(Cl)c4)c(=O)c23)C1 | nt | nt | nt | 23µM | ? | nt
COc1ccc(-c2cc(-c3ccc4c(c3)NC(=O)CO4)nc3c2COc2ccc(F)cc2-3)cc1 | nt | nt | nt | ? | 1.5µM | nt
Cc1ccc(C)c(NC(=O)c2cc(S(=O)(=O)N3CCCCCC3)ccc2F)c1 | nt | nt | nt | 16.4µM | ? | nt
COc1cc(NC(=O)C2CCCN(S(=O)(=O)c3ccc4c(c3)oc(=O)n4C)C2)cc(OC)c1 (stereo not drawn) | i | i | i | ? | ? | i
CN1C(=O)c2ccccc2Sc2ccc(NC(=O)COc3ccc(Cl)cc3)cc21 | nt | nt | nt | 21µM | 12µM | nt
CN(C)CCCN(C(=O)CCc1ccccc1)c1nc2ccc(F)cc2s1 | i | i | i | i | 16µM | i
CCC1=C(OC(=O)N(CC)CC)N2C(=O)OC(=NCCc3c[nH]c4ccccc34)[C@]2(Cc2ccccc2)[C@H]2C1=CC[C@H]1C(=O)NC(=O)[C@H]12 | ? | ? | ? | ? | 16µM | i
Cc1cc(C(=O)N/N=C/c2cc([N+](=O)[O-])ccc2O)c2ccccc2n1 | ? | i | ? | 5.17µM | 4.61µM | i
Cc1cccc(C(=O)NC(=S)N2CCN(C(=S)NC(=O)c3cccc(C)c3)CC2)c1 | i | i | i | ? | ? | i
CCc1ccc(S(=O)(=O)NCc2nc3cccnc3n2Cc2ccccc2Cl)cc1 | nt | nt | nt | ? | 15µM | nt
COc1ccc([C@H]2CC(=O)C=C(c3ccc4c(c3)OCO4)C2)cc1OC | i | ? | i | ? | ? | i
C/C(=N\NC(=O)COc1cccc(C)c1)c1ccc2ccccc2c1O | ? | i | 20.6µM | ? | ? | ?
NC(=O)c1ccc(NC(=O)COc2cccc3ccccc23)cc1 | i | i | i | i | i | i
O=Cc1cn(CC(=O)Nc2ccc3c(c2)OCO3)c2ccccc12 | i | i | i | ? | 16µM | i
CCc1ccc(NC(=O)CSc2nc3c(sc4ccccc43)c(=O)n2CCCOC(C)C)cc1 | nt | nt | nt | i | 21µM | nt
COc1cccc(-c2cnc(C(O)c3ccc(Cl)c(F)c3)[nH]2)c1 (stereo not drawn) | i | i | i | 15µM | ? | nt
c1ccc(C2Nc3ccccc3Oc3ccccc32)cc1 (stereo not drawn) | i | i | i | i | i | i
CCOC(=O)c1c(C)[nH]c(C(C)=O)c1C | i | i | i | i | i | i
SMILES | HT1080 IDH1KD tx | IL-1B inflam inh | HT1080-NT tox | DT40 TDP1 CPT | TDP1 cell noCPT | uPA surface inh
CCOC(=O)c1ccc(NC(=S)N2CCSC2c2ccc(OC)cc2)cc1 (stereo not drawn) | i | i | i | i | ? | i
Cc1c(C)n(Cc2ccccc2)c2ccc(C(=O)O)cc12 | i | nt | i | i | i | i
CCc1ccc(NC(=O)c2cc(S(=O)(=O)NC3CCCC3)ccc2F)cc1 | nt | nt | nt | 13µM | 16µM | nt
O=C(NCc1ccc(F)cc1)N1[C@H]2CC[C@@H]1C=C(c1ccc(F)cc1OCc1ccccc1)C2 | i | i | i | ? | 7.31µM | nt
Cc1c(OCC(=O)N[C@H](C(=O)O)c2ccccc2)ccc2c3c(c(=O)oc12)CCCC3 | i | i | i | i | i | i
O=c1[nH]c2cc(C(F)(F)F)c(N3CCOCC3)cc2n(CP(=O)(O)O)c1=O | nt | nt | nt | i | i | nt
Cn1nc(C(=O)NCc2ccc(F)cc2)cc1C(=O)NCc1ccc(F)cc1 | ? | i | ? | ? | ? | i
N#Cc1cc(Cl)c(N2CCOCC2)cc1C#N | i | i | i | i | i | i
Cc1ccc(CCNC(=O)CN2CCN(Cc3ccc(Cl)cc3)C2=O)cc1 | nt | nt | nt | i | ? | nt
O=C(Nc1ccc(Cl)cc1)C1Cc2c(-c3ccc(Cl)cc3)ccnc2O1 (stereo not drawn) | ? | i | ? | 23.1µM | 20.6µM | nt
COc1ccc(/C=C2\N=C(C)N(c3ccc4ccccc4c3)C2=O)cc1OC | i | i | i | ? | 5.8µM | i
OC(c1cccnc1)c1nc(/C=C/c2ccc(C(F)(F)F)cc2)cs1 (stereo not drawn) | i | i | i | 21µM | 2.6µM | nt
CCCCN(C)C(=O)Cn1cnc2sc(C)c(S(=O)(=O)N3CCC(C)CC3)c2c1=O | nt | nt | nt | i | i | nt
CC[N+]1(CC)CC2=Cc3c(ccc4ccccc34)CC2C1 (stereo not drawn) | i | i | i | ? | 21µM | i
COc1ccc(OCCn2nnc3sc4c(c3c2=O)CCCC4)cc1 | nt | nt | nt | i | i | nt
CCN(CC)c1ccc(/C=N/n2nnnc2N)c(O)c1 | i | i | i | 15µM | 16µM | i
C#CCN1C(=O)C(O)(CC(=O)c2ccc3c(c2)OCCO3)c2ccccc21 (stereo not drawn) | i | i | i | ? | 23µM | i
CCCCNC(=O)C1(C)CCC(=O)N1CCOC (stereo not drawn) | i | i | i | i | i | nt
CN(C1CCCCC1)S(=O)(=O)c1ccc(NC(=O)CCC(=O)O)cc1 | i | i | i | i | i | i
COc1ccc(NC(=O)CN(C)CC(=O)N(C)C2(C#N)CCC(C)CC2)cc1 (stereo not drawn) | i | i | i | i | i | i
CCc1nnc(NS(=O)(=O)c2ccc(NCc3ccccc3O)cc2)s1 | i | i | i | i | i | i
CCOc1ccc(NC(=O)Cn2c(=O)oc3cc(Cl)ccc32)cc1 | i | i | i | ? | ? | i
Cc1cc(NC(=O)c2ccc3c(c2)OCCO3)ccc1NC(=O)c1cc2ccccc2o1 | ? | i | ? | 5.8µM | 4.6µM | ?
CCc1ccccc1NC(=O)CSc1nc2ncccc2o1 | nt | nt | nt | i | i | nt
Cc1cc(C)cc(-n2c(SCC(=O)Nc3cccc(F)c3)nc3c([nH]c4ccccc43)c2=O)c1 | nt | nt | nt | i | ? | nt

Screening results: PubChem BioAssay, National Center for Advancing Translational Sciences (NCATS)
